The text below walks through data of PubChem BioAssay (EPA / NIEHS).

Records with an inconclusive call do not appear. Active and inactive are the calls of the source. Rule for the calls: active = hit-call score of the fitted dose curve at least 0.9, where 1 is the maximum; inconclusive = response in the unintended direction; inactive = score below 0.9.

Read-out in the test: ABC Transporter (ABCB1), ABCB1 (gene 5243)
The experiment in a line: CLD_ABCB1_24hr: CellzDirect (CLD) Gene Expression Assay for ABC Transporter (ABCB1) at 24 hours (AID 2283684). As to the method: CLD_24hr is a cell-based, multiplexed-readout assay that uses hepatocyte, a human liver primary cell, with measurements taken at 24 hours after chemical dosing in a 96-well plate.CLD_ABCB1_24hr is one of 16 assay component(s) measured or calculated from the CLD_24hr assay. It is designed to make measurements of mRNA induction, a form of inducible reporter, as detected with chemiluminescence signals by Quantitative Nuclease Protection Assay (qNPA) technology.Data from the assay component CLD_ABCB1_24hr was analyzed at the endpoint, CLD_ABCB1_24hr, in the positive analysis fitting direction relative to DMSO as the negative control and baseline of activity. Using a type of inducible reporter, gain-of-signal activity can be used to understand changes in the reporter gene as they relate to the gene ABCB1. Furthermore, this assay endpoint can be referred to as a primary readout. To generalize the intended target to other relatable targets, this assay endpoint is annotated to the transporter intended target family, where subfamily is ABC transporter.
Human hepatocyte cultures were treated daily for two consecutive days with fresh dosing solutions containing appropriate concentrations of the 320 ToxCast chemicals (chemical identities were blinded to CellzDirect and other ToxCast collaborators), vehicle control (0.2% DMSO), and positive control inducers as summarized in Table 1. Due to the large number of treatment groups and chemicals examined, the ToxCast chemicals were divided into two groups (spanning two independent cultures of hepatocytes from separate donor preparations (Hu778: ToxCast plates 1 and 2; Hu776: ToxCast plates 3 and 4). Each preparation of human hepatocyte cultures was treated with respective vehicle control, medium only control, set of six positive controls/reference chemicals for the five hepatic receptor pathways, and a subset of eight of the ToxCast chemicals (indoxacarb, pyrithiobac-sodium, norflurazon, cyhalofop-butyl, methomyl, thiram, acetochlor, and propiconazole). These replicate data, coupled with internal replicates designed within the blinded ToxCast chemical library, provided additional data to evaluate interindividual differences between hepatocyte preparations and their potential impact on chemical profiles.Cell morphology and integrity were evaluated using phase-contrast microscopy as an indicator of hepatocyte cell health (Tyson & Green, 1987). Cultures for each treatment group (i.e., media, vehicle [0.2% DMSO], positive control inducers [multiple concentrations], and the ToxCast chemicals [multiple concentrations]) were observed and cell morphology was assessed relative to vehicle control cultures at each harvest time point (0, 6, 24, or 48 h). […] Images were evaluated at the conclusion of the study to assess changes in cell integrity and account for the effects of chemical exposure on uncharacteristic changes in concentration-dependent gene expression profiles. The results from these determinations of apparent cytotoxicity were annotated (yes/no) alongside the corresponding qNPA data for reference.At the conclusion of each treatment period, hepatocyte cultures (96-well) were washed with 1 volume of HBSS, lysed by addition of 25 ul ArrayPlate lysis buffer (HTG, Tucson, AZ), and 70 ul/well of Denaturation Oil, denatured by incubation at 95C for 10 min, and frozen at approximately -70C until analysis by nuclease protection assay (qNPA) (Roberts et al., 2007). For qNPA analysis, cell lysates were thawed at 50C for approximately 30 min, qNPA probes were added, and samples were incubated at 95C for 10 min to begin the detection process by denaturing the target RNA, dissociating the duplexes and secondary structure hybridization. At the conclusion of the hybridization period, S1 nuclease reagent was added to each sample to digest all nonprotected nucleotides at 50C for 60-90 min. […]
In the case of `Fc1ccc(Oc2ccnc3cc(Cl)cc(Cl)c23)cc1`, the molecule was classed as inactive.
The same measure for `CCCCNC(=O)OCC#CI`: “inactive”; for `COc1cnc(OC)n2nc(NS(=O)(=O)c3c(OCC(F)F)cccc3C(F)(F)F)nc12`: “inactive”.
Regarding `COP(=S)(OC)Oc1nc(Cl)c(Cl)cc1Cl`, the outcome was inactive.
Turning to `C=CC1(C)OC(=O)N(c2cc(Cl)cc(Cl)c2)C1=O` (stereo not given), the molecule was called inactive.
The same measure for `CCCN(CCC)c1c([N+](=O)[O-])cc(S(N)(=O)=O)cc1[N+](=O)[O-]`: “inactive”; for `COC(=O)N(OC)c1ccccc1COc1ccn(-c2ccc(Cl)cc2)n1`: “inactive”.
For `C=CCC1=C(C)[C@@H](OC(=O)[C@@H]2[C@@H](C=C(C)C)C2(C)C)CC1=O` the value was “inactive”; for `O=C(O)COc1nc(Cl)c(Cl)cc1Cl`, “inactive”.
Take `CO/C=C(/C(=O)OC)c1ccccc1Oc1cc(Oc2ccccc2C#N)ncn1`: the molecule was classed as inactive.
In the case of `Cc1c(F)c(F)c(COC(=O)C2C(/C=C(\Cl)C(F)(F)F)C2(C)C)c(F)c1F` (stereo not given), the result was inactive.
For `C#CCOS(=O)OC1CCCCC1Oc1ccc(C(C)(C)C)cc1` (stereo not given) the value was “inactive”; for `CNC(=O)ON=CC(C)(C)SC`, “inactive”; for `CS/C(C)=N/OC(=O)N(C)SN(C)C(=O)O/N=C(\C)SC`, “inactive”.
For `CC1COC(Cn2cncn2)(c2ccc(Oc3ccc(Cl)cc3)cc2Cl)O1` (stereo not given) the value was “inactive”; for `COc1nc(NC(C)C)nc(NC(C)C)n1`, “inactive”.
With `COc1nc(C)nc(NC(=O)NS(=O)(=O)c2ccccc2CCC(F)(F)F)n1`, the molecule was called inactive.
The same measure for `CCc1nn(C)c(C(=O)NCc2ccc(C(C)(C)C)cc2)c1Cl`: “inactive”.
Turning to `Cc1cc(Cl)ccc1OCC(=O)O`, the outcome was inactive.
As for `N#Cc1nn(-c2c(Cl)cc(C(F)(F)F)cc2Cl)c(N)c1S(=O)C(F)(F)F` (stereo not given), the outcome was inactive.
The same measure for `CCNc1nc(Cl)nc(NC(C)C)n1`: “inactive”.
The same measure for `CC(C)Oc1cc(-n2nc(C(C)(C)C)oc2=O)c(Cl)cc1Cl`: “inactive”.
The same measure for `CCON=C(CC)C1=C(O)CC(c2c(C)cc(C)cc2C)CC1=O` (stereo not given): “inactive”; for `N#CC(CCc1ccc(Cl)cc1)(Cn1cncn1)c1ccccc1` (stereo not given): “inactive”.
As to `COP(N)(=O)SC` (stereo not given), the result was inactive.
With `CCCCNC(=O)n1c(NC(=O)OC)nc2ccccc21`, the molecule was called inactive.
In the case of `CCOC(=O)C(Cl)Cc1cc(-n2nc(C)n(C(F)F)c2=O)c(F)cc1Cl` (stereo not given), the call was inactive.
For `CN(C)C(=S)SSC(=S)N(C)C` the value was “inactive”.
As to `CNC(=S)S`, the molecule was classed as inactive.
For `N#Cc1cc(Br)c(O)c(Br)c1` the value was “inactive”.
For `COC(=O)C=C(C)OP(=O)(OC)OC` the value was “inactive”; for `CCNc1nc(Cl)nc(NCC)n1`, “inactive”; for `CCCC1COC(Cn2cncn2)(c2ccc(Cl)cc2Cl)O1` (stereo not given), “inactive”.
Take `CCOC(=O)CC(SP(=S)(OC)OC)C(=O)OCC` (stereo not given): the molecule was called inactive.
As for `Cc1ccc(-c2c(Cl)nc(C#N)n2S(=O)(=O)N(C)C)cc1`, the result was inactive.
The same measure for `CC(Oc1ccc(Cl)cc1Cl)C(=O)O` (stereo not given): “inactive”.
Regarding `C=CCC1=C(C)C(OC(=O)C2C(C=C(C)C)C2(C)C)CC1=O` (stereo not given), the molecule was called inactive.
For the molecule `CCCCC(CC)COC(=O)c1ccccc1C(=O)OCC(CC)CCCC` (stereo not given), the molecule was called inactive.
For `CCCCOC(=O)c1ccccc1C(=O)OCCCC` the value was “inactive”; for `COc1nc(C)nc(NC(=O)NS(=O)(=O)c2ccccc2Cl)n1`, “inactive”.
